From PubChem
This is one part of a sample in which hits are shown more often than they occur.
Artemis endo inh = blocks endonuclease activity of human Artemis | Q96SD1 | recombinant Artemis, quenched FAM hairpin cleavage fluorescence | inhibition, % at 10 µM | hit rate 0.78% among 30,000 | AID 686954;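 active = at 10 µM dose, at least 30% inhibition, measured as corrected fluorescence normalized to stimulator and neutral control wells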
Target sequence (Q96SD1 whole entry, looked up): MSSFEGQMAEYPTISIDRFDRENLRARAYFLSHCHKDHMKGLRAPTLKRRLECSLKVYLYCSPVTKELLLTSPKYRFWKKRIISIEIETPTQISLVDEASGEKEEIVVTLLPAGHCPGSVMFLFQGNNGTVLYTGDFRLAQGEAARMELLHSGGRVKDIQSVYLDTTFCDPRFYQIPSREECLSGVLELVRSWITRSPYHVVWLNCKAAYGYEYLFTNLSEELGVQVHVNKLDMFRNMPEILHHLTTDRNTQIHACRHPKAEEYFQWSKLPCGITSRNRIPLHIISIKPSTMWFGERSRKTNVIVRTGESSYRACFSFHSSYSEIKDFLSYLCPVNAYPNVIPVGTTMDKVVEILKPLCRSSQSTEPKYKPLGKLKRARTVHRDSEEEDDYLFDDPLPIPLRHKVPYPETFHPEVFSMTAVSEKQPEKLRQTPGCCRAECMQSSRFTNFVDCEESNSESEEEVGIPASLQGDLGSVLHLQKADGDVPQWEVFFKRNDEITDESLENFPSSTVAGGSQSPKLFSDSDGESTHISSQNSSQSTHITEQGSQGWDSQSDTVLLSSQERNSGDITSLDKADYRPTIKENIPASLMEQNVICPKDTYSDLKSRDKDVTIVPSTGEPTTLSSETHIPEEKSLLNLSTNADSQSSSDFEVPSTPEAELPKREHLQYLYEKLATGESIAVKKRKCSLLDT
* hit, by the source's call.

SMILES	Artemis endo inh
CCOC(=O)c1c(O)c2ccccc2n(-c2ccccc2)c1=O	5.2
COc1cccc(OC)c1C(=O)N1CCN(Cc2ccccc2C)CC1	-4.7
CCNC(=O)c1cc2c(=O)n3cccc(C)c3nc2n(Cc2ccc(C)cc2)c1=N	7.2
COc1ccc(-n2c(SCC#N)nc3ccccc3c2=O)cc1	-0.5
Cc1cc(NS(=O)(=O)c2ccc(Nc3nc(-c4sc(N)nc4C)cs3)cc2)no1	59.1*
COC(=O)c1sc2ccccc2c1-n1cccc1C(=O)C(=O)Nc1ccc(Cl)cc1	2.8
O=C(NCc1cccnc1)/C(=C/c1ccc(-c2cccc(Cl)c2)o1)S(=O)(=O)c1ccccc1	1.4
CCC1C(=O)Nc2nc(-c3ccccc3)c(-c3ccccc3)n2N=C1C (stereo unspecified)	7.9
CCOC(=O)c1cc2c(=O)n3cccc(C)c3nc2n(CC2CCCO2)c1=NC(C)=O (stereo unspecified)	1.6
COc1cc(Nc2nnc(C)s2)c(Cl)cc1Cl	-3.0
Cc1ccc(C(=O)N/C(=C\c2ccc(-c3cc(Cl)ccc3Cl)o2)C(=O)NCc2cccnc2)cc1	34.1*
O=C(Nc1nc(-c2ccco2)c(-c2ccco2)s1)C1CC(=O)N(c2ccc3c(c2)OCCO3)C1 (stereo unspecified)	32.1*
N#C/C(=C\c1ccc(Cl)cc1)c1nc2ncccc2[nH]1	-3.3
NS(=O)(=O)c1ccc(CCNc2ncnc3c2c(-c2ccccc2)cn3-c2ccc(F)cc2)cc1	8.2
COCCN1C(=O)c2ccccc2C(C(=O)NCCCN2CCCC2=O)C1c1c[nH]c2ccccc12 (stereo unspecified)	5.2
CCOc1cc(CNc2ccc3c(c2)OCCO3)cc(Br)c1OCC	5.2
O=C(Cc1ccccc1)NC(Nc1cccc2ccccc12)C(Cl)(Cl)Cl (stereo unspecified)	-0.5
Cc1ccc(Cn2ccc(NC(=O)c3c(-c4ccccc4Cl)noc3C)n2)cc1	-0.6
NC(=O)c1ccsc1NC(=O)COC(=O)Cc1cccc2ccccc12	5.0
CC1Cc2ccccc2N1C(=O)CN1C(=O)C(=O)N(Cc2ccccc2)C1=O (stereo unspecified)	2.9
Cc1cc(-c2cc(-c3ccc(Cl)cc3)nc(N)c2C#N)co1	28.5
C=CCSC1=N/C(=C\C=C\c2ccco2)C(=O)S1	14.7
Cc1ccc(Nc2nc(N)nc(CN3CCCCCC3)n2)cc1	40.4*
CCn1c(=O)c(C(=O)Nn2c(C)nc3ccccc3c2=O)c(O)c2ccccc21	11.9
CCn1c(Cc2cccc3ccccc23)nnc1SCC(=O)Nc1nccs1	15.3
SMILES	Artemis endo inh
CN1/C(=N\O)c2cccc3cccc1c23	37.9*
COc1ccc2nc(NC(=O)C3CCN(S(=O)(=O)c4cnc[nH]4)CC3)sc2c1	3.6
CCOC(=O)c1ccc(NC2=CC(=O)C(=O)c3ccccc32)cc1	66.1*
CCSC1=N/C(=C\c2ccc(-c3ccccc3[N+](=O)[O-])o2)C(=O)S1	34.0*
O=[N+]([O-])c1ccccc1/C=C/C=N/n1c(-c2ccc(Cl)cc2)n[nH]c1=S	30.5*
COC(=O)/C(=C\Nc1ccccc1N)c1ncc(C(F)(F)F)cc1Cl	-0.8
Cc1cc(N2C(=O)C(O)=C(C(=O)c3ccco3)C2c2ccc(O)cc2)no1 (stereo unspecified)	-2.3
CCCOC(=O)/C(=C\c1ccc([N+](=O)[O-])o1)NC(=O)c1ccccc1	4.7
O=c1c(O)c(-c2ccc3c(c2)OCO3)oc2ccccc12	5.1
CC(C)(C)OC(=O)N1CCC(C(=O)N[C@@H](Cc2ccccc2)C(=O)O)CC1	7.8
O=C(CNS(=O)(=O)c1ccc2ccccc2c1)OCc1nnc(-c2ccccc2)o1	8.1
Cc1cccnc1NC(=O)Cn1nc(C)c([N+](=O)[O-])c1C	-3.9
COc1cc(NC(C)C(=O)N2CC(C)OC(C)C2)cc(OC)c1 (stereo unspecified)	5.4
COc1ccc2nc(NC(=O)C3CCCN(S(=O)(=O)c4cccs4)C3)sc2c1 (stereo unspecified)	39.5*
Cc1cc(=O)n2[nH]c(-c3ccc(Cl)cc3)cc2n1	-0.7
Cn1cccc1/C=N/n1c(-c2ccccc2)n[nH]c1=S	-1.0
COC(=O)Cc1cc(=O)n2[nH]c(C(F)(F)F)nc2n1	2.0
COc1ccc(OC)c(Nc2nc(N)nc(-c3cc4ccccc4o3)n2)c1	0.9
c1ccc(-c2cn3c(n2)SCC3)cc1	-5.0
Cc1ccc(/C(O)=C2\C(=O)C(=O)N(CC(C)O)C2c2ccc(N(C)C)cc2)cc1 (stereo unspecified)	-0.1
CC(=O)N(c1cccc(C)c1)C1SC(=O)N(c2ccccc2)C1=O (stereo unspecified)	36.8*
CCOC(=O)c1ccc(N2C(=O)C3C(C2=O)C(C(=O)c2ccc(Cl)cc2)N2CCCC32)cc1 (stereo unspecified)	17.8
O=C1/C(=C\c2ccco2)SC(=S)N1Cc1ccccc1	16.5
CC(=O)Nc1ccc2ccc3cccc4ccc1c2c34	5.8
CCOC(=O)c1ccc(NC(=S)NNC(=O)C2(C)CC2(Cl)Cl)cc1 (stereo unspecified)	11.5
SMILES	Artemis endo inh
COc1ccc(OC)c(NC(=O)C2COc3ccccc3O2)c1 (stereo unspecified)	-1.3
COC(=O)c1ccc(Cl)c(-c2ccc(/C=N/NC(=O)Nc3ccccc3)o2)c1	-1.9
CCCCc1nc(SCC(=O)Nc2ccc(S(N)(=O)=O)cc2)n[nH]1	-8.1
Cc1cccc(-n2cnc3c(c2=O)c2nc4ccccc4nc2n3Cc2ccco2)c1	15.8
COc1ccc(C2C(C(=O)c3ccc(C)o3)=C(O)C(=O)N2c2cc(C)on2)cc1OC (stereo unspecified)	2.5
CC1C(=O)CCN(C(C)(C)C)C1C (stereo unspecified)	-6.3
Cc1ccc(S(=O)(=O)N(CC(O)CN2C(=O)NC(C)(C)C2=O)c2ccccc2)cc1 (stereo unspecified)	-10.4
CCN1/C(=C/c2ccc3ccccc3[n+]2CC)C=Cc2ccccc21	37.8*
O=C(O)c1ccccc1C(=O)OCc1ccccc1	-3.8
N#Cc1ccccc1Cn1cc(C#N)c2ccccc21	10.4
O=C1NC(=O)/C(=C\c2ccccc2Oc2ccc(F)c(F)c2)S1	33.7*
N#Cc1c(NC(=O)CSc2nnc(-c3ccco3)n2-c2ccccc2)sc2c1CCC2	35.9*
O=C(COc1ccccc1C(=O)N/N=C\c1ccc(O)c(O)c1)N/N=C/c1ccc(O)c(O)c1	66.2*
O=C(Nc1ccc(Cl)c(Cl)c1)OCc1cncs1	-5.3
Cc1ccc(/C(O)=C2\C(=O)C(=O)N(c3cc(C)on3)C2c2cccc(Br)c2)cc1 (stereo unspecified)	11.9
CCn1c(SCC(=O)Nc2oc(-c3ccccc3)c(-c3ccccc3)c2C#N)nnc1-c1ccco1	25.9
O=C(NC1CCCCCCC1)NC1CCCCC1	-3.5
COc1cc(/C=N/NC(=O)c2cnn3c(C)cc(-c4ccccc4)nc23)ccc1O	9.9
Clc1ccc(-c2cc(COc3ccc4ccccc4c3)no2)cc1	0.5
Cc1oc2c(c1C(=O)c1ccc(Cl)cc1)C(=O)C(=O)c1ccccc1-2	50.4*
Cc1noc(C)c1COC(=O)C1(c2cccc(F)c2)CCCC1	-1.5
CC(C)N(CCNC(=O)C1CCC(=O)N1Cc1ccc(F)cc1)Cc1ccccc1 (stereo unspecified)	-4.1
CC([NH2+][O-])C(C)(C)NO (stereo unspecified)	7.4
Cc1ccc(Nc2cc(C)nc3nnnn23)cc1	-2.1
COCC(=O)Nc1cc([N+](=O)[O-])ccc1C	6.7
SMILES	Artemis endo inh
CC(=O)C(Sc1nc(NC(C)(C)C)nc(N(C)C)n1)C(C)=O	7.3
CCN(C(=O)CSc1nc2ccccc2n1CCc1ccccc1)C1CCS(=O)(=O)C1 (stereo unspecified)	-6.7
CCN1CCn2c3c(c4cc(Br)ccc42)CCCC31 (stereo unspecified)	-9.7
Cc1cc(C)c(NC(=O)c2ccc(CN3CCc4ccccc4C3)cc2)c(C)c1	2.6
CCOC(=O)c1c(C)[nH]c(C=Nc2ccc(OC)cc2)c1O	10.3
Cc1cccc(-c2nc(CSCC(=O)N3CCN(Cc4ccc5c(c4)OCO5)CC3)c(C)o2)c1	-0.6
CN(C)c1ccc(/C=C/C=C2/SC(=S)N(c3ccccc3)C2=O)cc1	8.9
CCC(C)NC(=O)c1c(F)c(F)c(F)c(F)c1F (stereo unspecified)	11.4
Cc1ccc(S(=O)(=O)NC(=O)c2cc(C)n(CCCn3ccnc3)c2C)cc1	-0.5
O=C(NCc1ccco1)c1cc(-c2ccccc2)nc2ccccc12	-1.6
C=CCn1c(SCC(=O)c2cc(C)n(CCOC)c2C)nc2sc(C)c(C)c2c1=O	0.0
